Compounds with a hit are over-represented: about 11% of the library has one in this group of screens.
ALDH1A1 inh-1 = qHTS Assay for Inhibitors of Aldehyde Dehydrogenase 1 (ALDH1A1); Potency, µM (top dose mostly 75.3 µM), without a hit: top-dose activity, negative = inhibition, actives largely listed as inhibitors; actives 7.3% (n = 220,000); Aldehyde dehydrogenase 1A1 (Homo sapiens), P00352; AID 1030, 2008; Purified ALDH1A1, NADH fluorescence, propionaldehyde substrate; active means well fitted inhibition curve with a large enough effect, not every such curve was filed as active; inconclusive means small, poorly fitted or top-dose-only effect, or another doubt; inactive means no such curve, though single readings can be large or run the other way;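 further: potency means the concentration at half of the fitted maximal effect; plate controls were no enzyme wells and a reference inhibitor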
Target sequence (P00352 whole entry, looked up): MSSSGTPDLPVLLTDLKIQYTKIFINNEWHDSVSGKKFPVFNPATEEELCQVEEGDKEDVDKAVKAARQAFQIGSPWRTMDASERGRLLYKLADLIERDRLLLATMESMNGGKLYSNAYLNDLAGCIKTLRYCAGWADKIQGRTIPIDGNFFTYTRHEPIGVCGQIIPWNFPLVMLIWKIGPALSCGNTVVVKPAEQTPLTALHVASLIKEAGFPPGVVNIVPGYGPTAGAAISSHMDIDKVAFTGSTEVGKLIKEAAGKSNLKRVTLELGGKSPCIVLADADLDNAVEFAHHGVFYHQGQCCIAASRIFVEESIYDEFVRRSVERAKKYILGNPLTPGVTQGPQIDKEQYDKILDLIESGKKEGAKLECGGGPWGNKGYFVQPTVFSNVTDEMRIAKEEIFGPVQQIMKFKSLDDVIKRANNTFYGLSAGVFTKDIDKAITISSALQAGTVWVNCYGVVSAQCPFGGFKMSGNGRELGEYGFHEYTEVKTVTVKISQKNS
HPGD block = qHTS Assay for Inhibitors of HPGD (15-Hydroxyprostaglandin Dehydrogenase); actives 4.3% (n = 150,000); Potency, µM, without a hit: top-dose activity change, negative = inhibition, actives largely listed as inhibitors; purified HPGD, NADH fluorescence kinetic, PGE2 substrate; active means well fitted inhibition curve with a large enough effect, not every such curve was filed as active; inconclusive means small, poorly fitted or top-dose-only effect, or another doubt; inactive means no such curve, though single readings can be large or run the other way; further: potency means the concentration at half of the fitted maximal effect; on the % scale 0 is the no-effect control and ±100 the full control effect
Target sequence (P15428 whole entry, looked up): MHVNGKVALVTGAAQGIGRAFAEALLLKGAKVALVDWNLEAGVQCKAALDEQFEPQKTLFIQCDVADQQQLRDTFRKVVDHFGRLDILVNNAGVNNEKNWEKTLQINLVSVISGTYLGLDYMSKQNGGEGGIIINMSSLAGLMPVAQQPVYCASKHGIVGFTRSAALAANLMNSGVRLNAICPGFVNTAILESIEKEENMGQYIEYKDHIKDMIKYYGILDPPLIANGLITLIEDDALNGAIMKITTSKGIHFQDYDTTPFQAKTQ
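20 nM HPGD preincubated 15 min at room temperature with compound in 50 mM Tris-HCl pH 8, 0.01% Tween 20. Started with 1 mM NAD+ and 30 uM prostaglandin E2; NADH fluorescence (360/450 nm) read 5 times over 30-s intervals, last minus first.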
HTT ATP protect = qHTS Multiplex Assay to Identify Dual Action Probes in a Cell Model of Huntington: Cytoprotection (ATP). Potency, µM (highest dose often 56.4 µM), for the others: cytoprotection (ATP increase), most hits filed as activators. actives 0.14% (n = 230,000). PC12 HTT-Q103 induced, cytoprotection, ATP luminescence, 40 h; further: potency means the concentration at half of the fitted maximal effect; % of control where 0% means no effect; nearly all actives have a fitted effect of over 45% in size
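Rat PC12, Q103 Htt exon1-GFP fusion, ecdysone promoter; tebufenozide inducer 100 nM final; compound titration; qHTS, 1500 cells/well; ATPlite luminescent read.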
PNC inhibitor = High Content Assay for Compounds that inhibit the Assembly of the Perinucleolar Compartment; activity change (PNC), negative = inhibition, % at 10 µM; actives 3.1% (n = 140,000); PC3M PTB-GFP, PNC prevalence imaging, 16 h; stronger effect = lower value;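 active means readout at or below -70, meaning at least 70% loss of cells showing the perinucleolar compartment, a nuclear body marking cancer cells; inconclusive means readout between -30 and a set limit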;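 further: plate controls were DMSO wells for no effect and camptothecin positive control wells for full effect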
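Compounds are pinned in duplicate onto adhered PC3M cells stably expressing GFP-tagged PTB and incubated 16 h at 37 C. Cells are then fixed, nuclei stained with Hoechst, and PNC-positive cells counted.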
HttQ103 aggreg = qHTS Multiplex Assay to Identify Dual Action Probes in a Cell Model of Huntington: Aggregate Formation (GFP). PC12 HttQ103-GFP aggregates, Acumen cytometry, 40 h. Potency, µM (top dose mostly 46.1 µM), for the others: top-dose activity change, negative = inhibition, hits mostly inhibitors. actives 1.1% (n = 220,000); further: potency means the concentration at half of the fitted maximal effect; on the % scale 0 is the no-effect control and ±100 the full control effect; nearly all actives have a fitted effect of over 60% in size
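Ecdysone-promoter PC12 model expressing HTT exon 1 Q103 fused to GFP, induced by tebufenozide at 100 nM final. Compounds titrated; aggregates sized 1–25 µm scored on a 488 nm laser cytometer.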
CBFb RUNX1 block = qHTS Assay for Compounds Blocking the Interaction Between CBF-beta and RUNX1 for the Treatment of Acute Myeloid Leukemia | Runt-related transcription factor 1 (Homo sapiens) + Core-binding factor subunit beta … | AlphaScreen CBFb-His/RUNX1-biotin binding, biochemical | 230,000 tested, under 10 active | AID 1477, 2009 | Potency, µM (doses to about 59.8 µM), inactives show top-dose activity, negative = inhibition, usual class: inhibitors; further: % of control where 0% means no effect
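Compounds were screened at multiple concentrations against a preformed CBF-beta(His)/RUNX1(biotin) complex (30 nM of each) for 15 min at room temperature, followed by 90 min with nickel and streptavidin beads and AlphaScreen reading.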
HPGD inh conf = Confirmation qHTS Assay for Inhibitors of HPGD (15-Hydroxyprostaglandin Dehydrogenase); shares compounds with HPGD block; recombinant HPGD, NADH fluorescence, PGE2 substrate; Potency, µM (doses to about 57.1 µM), without a hit: at the highest dose activity change, negative = inhibition, usual class: inhibitors; actives 90% (n = 90); calls by dose curve
ALDH1A1 inh-2 = Inhibitors of Aldehyde Dehydrogenase 1 (ALDH1A1): Followup Confirmation and Counterscreen; shares compounds with ALDH1A1 inh-1; purified ALDH1A1, NADH fluorescence, propionaldehyde/NAD+; Potency, µM (top dose mostly 57.1 µM), without a hit: top-dose activity change, negative = inhibition, actives largely listed as inhibitors; actives 90% (n = 90); calls by dose curve
Starred values were filed as active, the others as inactive; ? = inconclusive; · = no result shown; [ ] = another dose, or the depositor's remark. Unless noted, the call rests on the fitted dose curve; in most records, active means well fitted curve in the direction sought with a large enough effect; inconclusive means small, poorly fitted or top-dose-only effect, or another doubt; inactive means no such curve, though single readings can be large; an effect the other way counts as inactive or inconclusive.

SMILES | ALDH1A1 inh-1 | HPGD block | HTT ATP protect | PNC inhibitor | HttQ103 aggreg | CBFb RUNX1 block | ALDH1A1 inh-2 | others
CC1CCN(Cc2nc3c(c(=O)n(C)c(=O)n3C)n2CCCc2ccccc2)CC1 | 0.631µM* | -4.5% | 4.7%[0.074 µM] | -27.6 | 7.0% | -1.5% | 0.501µM*
C#CCN[C@@H]1CCc2ccccc21 | · | · | 18.4% | · | 15.5% | · | ·
COc1cc(NC(=O)CN2CCN(S(=O)(=O)c3ccc(C(C)C)cc3)CC2)cc(OC)c1 | 2.24µM* | -14.2% | 4.0% | -14.7 | 7.7% | 1.7% | 3.16µM*
Cc1ccc(S(=O)(=O)N[C@@H](Cc2ccccc2)C(=O)CCl)cc1 | 0.794µM* | 20µM* | ? | 11.7 | ? | 23.4% | 0.447µM*
COCCn1c(=O)c(-c2cccc(C#N)c2)nc2cnc(N3CCNCC3)nc21 | ? | ? | 5.7% | · | · | · | ·
O=c1c2ccccc2sn1-c1cc(S(=O)(=O)N2CCOCC2)ccc1N1CCCC1 | 0.0224µM* | 0.224µM* | -122.8% | -108.1* | 2.9% | 4.4% | · | HPGD inh conf=2.51µM*
O=C(CCNc1ccccc1)c1ccc2c(c1)OCO2 | 0.891µM* | -18.0% | -15.9%[0.074 µM] | -1.1 | 9.7% | -8.2% | 2.24µM*
C[N+](C)(C)CCC(=O)c1cccc2ccccc12 | 0.0708µM* | 14.1µM* | -28.1% | · | · | -5.8% | 0.0355µM*
COC(=O)c1ccccc1NC(=O)c1ccc(Cn2cc(Cl)cn2)o1 | -1.8% | -12.0% | -0.7% | 43.3 | -5.4% | 0.0% | ·
CC(C)N(C(=O)CN1C(=O)C(=O)c2ccccc21)c1ccccc1 | 0.0282µM* | · | 16.7%[10 µM] | · | -1.4%[9.22 µM] | -5.1% | 0.0355µM*
COc1ccc2c3c(ccc2c1)N[C@H](C(=O)O)CC3 | ? | ? | -14.3%[10 µM] | · | · | · | ·
NC(=O)N/N=C/c1coc2ccc3ccccc3c2c1=O | -10.5% | · | 3.2%[10 µM] | · | 3.0%[9.22 µM] | 1.9% | ·
O=C1C=C[C@@H](O)[C@H]2[C@@H]3C(=O)N(C4CCCCC4)C(=O)[C@@H]3CC[C@H]12 | ? | · | ? | · | · | 14.7%[13.1 µM] | ·
Cc1ccccc1-c1nsc(SCC(=O)c2ccc(Cl)cc2)n1 | -9.4% | -20.8% | 14.5%[10 µM] | 4.0 | 10.8% | -0.3% | ·
Cc1cccc(Cn2c(N3CCCCC3C)nc3c2c(=O)[nH]c(=O)n3C)c1 (centres undefined) | 0.282µM* | -19.1% | 13.6%[10 µM] | 80.0 | -7.1% | -9.1% | 0.251µM*
COCCN(C(=O)Cc1cccs1)C(C(=O)NCc1ccc(OC)cc1)c1ccc(C(C)C)cc1 (centres undefined) | 0.282µM* | -22.7% | 35.6%[10 µM] | 32.5 | 16.9% | 19.2% | 0.251µM*
O=C1C=CC(=O)C2=C1C1c3ccccc3C2c2ccccc21 | 0.708µM* | 1.12µM* | -124.9% | · | · | -13.8% | 0.562µM*
CCCCCn1c(=O)[nH]c2cc(C(=O)NCc3ccc4c(c3)OCO4)ccc2c1=O | -3.8% | ? | -37.2% | 33.4 | ? | 3.6% | ·
O=C(/C=C/c1ccccc1)c1ccc2c(c1)OCO2 | · | · | 6.6%[10 µM] | · | -17.1%[9.22 µM] | -0.2% | ·
CCCCOc1ccc(C(=O)CCN2CCCCC2)cc1 | 0.0447µM* | -20.1% | ? | -22.7 | 1.4% | 22.2% | 0.794µM*
COc1ccc(C(=O)CCNc2ccc3c(c2)OCCO3)cc1 | 0.316µM* | · | -18.5% | · | 9.0% | ? | 3.98µM*
Cc1ccc(CNC(=O)c2cc(-c3cc(C)cc(C)c3O)n[nH]2)cc1 | · | · | -5.9%[10 µM] | · | 14.0%[9.22 µM] | 2.7% | ·
COc1ccc(NC(=O)CSc2ncnc3c2nnn3-c2ccc(F)cc2)c(OC)c1 | -4.4% | · | -22.8% | · | 5.8% | -7.5% | ·
Cc1nc2oc3c(NCc4ccccc4)ncnc3c2c2c1COC(C)(C)C2 | ? | ? | -30.9% | -24.2 | -11.8% | -0.5% | ·
CC(=O)Nc1nc(C)c(-c2csc(Nc3ccccn3)n2)s1 | ? | · | -33.7%[10 µM] | · | ? | -12.0% | ·
SMILES | ALDH1A1 inh-1 | HPGD block | HTT ATP protect | PNC inhibitor | HttQ103 aggreg | CBFb RUNX1 block | ALDH1A1 inh-2 | others
COC(=O)C(C(=O)OC)c1ccc(NC(=O)c2cccc(Cl)c2)cc1 | 3.3% | · | -19.3%[10 µM] | · | 12.3% | 4.5% | ·
O=C(CCc1ccc(Oc2cc([N+](=O)[O-])cc([N+](=O)[O-])c2)cc1)N1CCCCCC1 | 12.6µM* | 0.891µM* | 2.9%[1.9 µM] | -23.9 | 9.2% | 0.2% | · | HPGD inh conf=0.398µM*
O=C1N=C(N2CCOCC2)S/C1=C/c1ccc(-c2ccc(F)cc2)o1 | -1.1% | · | 37.3%[10 µM] | · | 7.4%[9.22 µM] | 0.4% | ·
COc1ccc(S(=O)(=O)N(C)c2ccc(C(=O)N3CCC(C(N)=O)CC3)cc2)cc1 | -5.4% | -11.3% | -22.6% | 7.8 | 5.7% | 3.2% | · | HPGD inh conf=-25.4%
COc1ccc(CNC(=O)COC(=O)CC2CC3CCC2C3)cc1OC (centres undefined) | 4.2% | -15.4% | · | 26.0 | -16.7% | -3.9% | ·
Cc1ccc(S(=O)(=O)/C=C/C#N)cc1 | 0.0562µM* | · | -197.2% | · | · | 8.1% | 0.0631µM*
Cc1ccc(-c2n[nH]c(=S)n2/N=C/c2c(C)nn(-c3ccccc3)c2C)cc1 | 8.7% | 1.12µM* | -14.2%[10 µM] | -19.0 | 21.3% | 6.5% | · | HPGD inh conf=0.501µM*
CN(C)c1nc(-c2ccccn2)nnc1-c1ccccc1 | -2.7% | -16.9% | -32.2% | -26.4 | -29.1%[9.22 µM] | · | ·
CC1CCCN(C(=O)c2ccc(COc3ccccc3Br)cc2)C1 (centres undefined) | 25.1µM* | 0.0891µM* | 1.8% | 30.7 | -27.5% | 5.0% | · | HPGD inh conf=0.126µM*

Bioassay records from PubChem BioAssay.
